Data reported in PubChem BioAssay (EPA / NIEHS).
Values joined by “and” are separate entries in the source; they are usually repeats but may differ in a detail not shown here. Equal values may be shown once. Some structures have more than one record in an assay (separate samples or runs), and their calls can disagree. Active and inactive are the calls of the source. The calls were made as follows: active = hit-call score of the fitted dose curve at least 0.9, where 1 is the maximum; inactive = score below 0.9.

Legend:
[1] = read-out: Interleukin-1 alpha (IL1a), IL1A (gene 3552); assay: BSK_BF4T_IL1a: BioMAP Diversity Plus: BF4T Assay for Interleukin-1 alpha (IL1a) Biomarker Activity (AID 2284264); settings: primary human bronchial epithelial cells with fibroblasts
Outline: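 ELISA read-out of IL-1α from bronchial epithelial cell/dermal fibroblast co-cultures 24 h after compound addition. Increases scored against DMSO negative control. Cytotoxicity monitored by sulforhodamine B staining of parallel cultures.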

[2] = read-out: Decorin, DCN (gene 1634); assay: BSK_MyoF_Decorin: BioMAP Diversity Plus: MyoF Assay for Decorin Biomarker Activity (AID 2284265); settings: primary human lung fibroblasts
Outline: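 ELISA readout of decorin, 24 h post-dosing; primary human lung fibroblast (MyoF) culture; gain-of-signal fit vs DMSO baseline.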

[3] = read-out: KRT18 (gene 3875); assay: BSK_BF4T_Keratin818: BioMAP Diversity Plus: BF4T Assay for Keratin 818 Biomarker Activity (AID 2284266); settings: primary human bronchial epithelial cells with fibroblasts
Outline: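 Keratin 8/18 levels quantified by ELISA after 24 h chemical treatment of bronchial epithelial cell/dermal fibroblast co-cultures, fitted in positive direction relative to DMSO. Parallel SRB staining tracks overt cytotoxicity.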

[4] = BSK_MyoF_SRB: Viability Assessment in the BioMAP Diversity Plus: MyoF Assay (AID 2284267); settings: primary human lung fibroblasts;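 also: total protein by SRB absorbance in parallel cultures as cytotoxicity measure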
Outline: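 Cytotoxicity read-out: after 10% TCA fixation, parallel human lung fibroblast cultures were stained with 0.1% SRB at 24 h post-dosing and read at 560 nm; DMSO served as baseline.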

[5] = read-out: Matrix Metallopeptidase 1 (MMP1), MMP1 (gene 4312); assay: BSK_MyoF_MMP1: BioMAP Diversity Plus: MyoF Assay for Matrix Metallopeptidase 1 (MMP1) Biomarker Activity (AID 2284268); settings: primary human lung fibroblasts
Outline: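 Cells: human lung fibroblasts. Exposure: 24 h chemical dosing. Detection: ELISA for MMP1. Analysis: upward fitting against DMSO negative control.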

[6] = read-out: TIMP metallopeptidase inhibitor 1 (TIMP1), TIMP1 (gene 7076); assay: BSK_MyoF_TIMP1: BioMAP Diversity Plus: MyoF Assay for TIMP metallopeptidase inhibitor 1 (TIMP1) Biomarker Activity (AID 2284269); settings: primary human lung fibroblasts
Outline: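 TIMP-1 levels were determined by ELISA in human lung fibroblasts treated for 24 h. DMSO served as negative control and baseline for upward curve fitting.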

[7] = read-out: Matrix Metallopeptidase 1 (MMP1), MMP1 (gene 4312); assay: BSK_BF4T_MMP1: BioMAP Diversity Plus: BF4T Assay for Matrix Metallopeptidase 1 (MMP1) Biomarker Activity (AID 2284270); settings: primary human bronchial epithelial cells with fibroblasts
Outline: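 MMP-1 quantified by ELISA in primary human bronchial epithelial/dermal fibroblast co-cultures, 24 hours post-dosing, with DMSO as baseline; parallel sulforhodamine B staining (560 nm) tracks overt cytotoxicity.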

[8] = read-out: Matrix Metallopeptidase 3 (MMP3), MMP3 (gene 4314); assay: BSK_BF4T_MMP3: BioMAP Diversity Plus: BF4T Assay for Matrix Metallopeptidase 3 (MMP3) Biomarker Activity (AID 2284271); settings: primary human bronchial epithelial cells with fibroblasts
Outline: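 MMP-3 level read by ELISA after 24 h chemical exposure of bronchial epithelial cell/dermal fibroblast co-cultures, fitted upward relative to DMSO. Parallel cultures stained with 0.1% SRB after TCA fixation gauge overt cytotoxicity.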

[9] = read-out: Tissue plasminogen activator (tPA), PLAT (gene 5327); assay: BSK_BF4T_tPA: BioMAP Diversity Plus: BF4T Assay for Tissue plasminogen activator (tPA) Biomarker Activity (AID 2284272); settings: primary human bronchial epithelial cells with fibroblasts
Outline: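 tPA level quantified by ELISA at 24 h post-treatment in bronchial epithelial/dermal fibroblast co-cultures, gain of signal scored against DMSO baseline. Parallel cultures stained with 0.1% SRB (560 nm) to flag overt cytotoxicity.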

[10] = read-out: Plasminogen Activator Inhibitor-1 (PAI1), SERPINE1 (gene 5054); assay: BSK_BF4T_PAI1: BioMAP Diversity Plus: BF4T Assay for Plasminogen Activator Inhibitor-1 (PAI1) Biomarker Activity (AID 2284273); settings: primary human bronchial epithelial cells with fibroblasts
Outline: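 PAI-1 levels quantified by ELISA 24 h post-dosing in bronchial epithelial cell plus dermal fibroblast cultures. Signal gain referenced to DMSO baseline. Sulforhodamine B total-protein staining of parallel wells checked cytotoxicity.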

[11] = BSK_BF4T_SRB: Viability Assessment in the BioMAP Diversity Plus: BF4T Assay (AID 2284274); settings: primary human bronchial epithelial cells with fibroblasts
Outline: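 Cytotoxicity measured as total protein: cells fixed with 10% TCA, stained with 0.1% SRB, read at 560 nm. Bronchial epithelial/dermal fibroblast co-culture, 24 h after dosing, with positive-direction fitting relative to DMSO.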

[12] = read-out: urokinase Plasminogen Activator (uPA), PLAU (gene 5328); assay: BSK_BF4T_uPA: BioMAP Diversity Plus: BF4T Assay for urokinase Plasminogen Activator (uPA) Biomarker Activity (AID 2284275); settings: primary human bronchial epithelial cells with fibroblasts
Outline: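 uPA levels measured by ELISA at 24 hours in BF4T cultures (bronchial epithelial cells plus dermal fibroblasts) and compared with DMSO; cytotoxicity tracked in parallel cultures by sulforhodamine B staining.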

[13] = read-out: Matrix Metallopeptidase 9 (MMP9), MMP9 (gene 4318); assay: BSK_BF4T_MMP9: BioMAP Diversity Plus: BF4T Assay for Matrix Metallopeptidase 9 (MMP9) Biomarker Activity (AID 2284276); settings: primary human bronchial epithelial cells with fibroblasts
Outline: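 MMP-9 levels were measured by ELISA after 24 h exposure of bronchial epithelial cell/dermal fibroblast co-cultures, with DMSO as baseline. Parallel cultures were stained with 0.1% SRB after TCA fixation, read at 560 nm, to flag overt cytotoxicity.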

[14] = read-out: Interleukin-8 (IL8), CXCL8 (gene 3576); assay: BSK_IMphg_IL8: BioMAP Diversity Plus: IMphg Assay for Interleukin-8 (IL8) Biomarker Activity (AID 2284277); settings: primary human endothelial cells with macrophages
Outline: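 IL-8 levels were measured by ELISA 24 h after dosing in primary human venular endothelial cell–macrophage cultures, referenced to DMSO; parallel SRB staining monitored overt cytotoxicity.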

[15] = read-out: Intercellular Adhesion Molecule 1 (ICAM1), ICAM1 (gene 3383); assay: BSK_BE3C_ICAM1: BioMAP Diversity Plus: BE3C Assay for Intercellular Adhesion Molecule 1 (ICAM1) Biomarker Activity (AID 2284278); settings: primary human bronchial epithelial cells;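 also: cell-surface ICAM-1 protein level quantified by ELISA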
Outline: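 ICAM-1 quantified by ELISA and fitted against DMSO baseline, 24 h post-dosing in BE3C cultures of primary human lung bronchial epithelial cells. Cytotoxicity checked in parallel cultures by total protein SRB staining.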

[16] = read-out: Interferon-inducible T-cell alpha chemoattractant (ITAC), CXCL11 (gene 6373); assay: BSK_BE3C_ITAC: BioMAP Diversity Plus: BE3C Assay for Interferon-inducible T-cell alpha chemoattractant (ITAC) Biomarker Activity (AID 2284279); settings: primary human bronchial epithelial cells
Outline: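 The assay measures I-TAC levels by ELISA in human primary bronchial epithelial cell cultures 24 hours after chemical treatment. Values reflect signal increase over the DMSO baseline.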

[17] = read-out: Interleukin-8 (IL8), CXCL8 (gene 3576); assay: BSK_BE3C_IL8: BioMAP Diversity Plus: BE3C Assay for Interleukin-8 (IL8) Biomarker Activity (AID 2284280); settings: primary human bronchial epithelial cells
Outline: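 Measured at 24 h after treatment, IL-8 from human primary bronchial epithelial cells is determined by ELISA, and the response is modelled as increasing relative to DMSO negative control.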

[18] = read-out: Epidermal growth factor receptor (EGFR), EGFR (gene 1956); assay: BSK_BE3C_EGFR: BioMAP Diversity Plus: BE3C Assay for Epidermal growth factor receptor (EGFR) Biomarker Activity (AID 2284281); settings: primary human bronchial epithelial cells
Outline: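 Measured 24 h after dosing in primary human bronchial epithelial cultures, EGFR was read by ELISA; gain of signal over DMSO control defined activity.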

[19] = read-out: KRT18 (gene 3875); assay: BSK_BE3C_Keratin818: BioMAP Diversity Plus: BE3C Assay for Keratin 818 Biomarker Activity (AID 2284282); settings: primary human bronchial epithelial cells
Outline: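 ELISA readout of Keratin 8/18 in human primary bronchial epithelial cultures after 24 h chemical exposure, DMSO baseline. Parallel SRB staining (0.1%, TCA-fixed, 560 nm) served as cytotoxicity check.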

[20] = read-out: Matrix Metallopeptidase 9 (MMP9), MMP9 (gene 4318); assay: BSK_BE3C_MMP9: BioMAP Diversity Plus: BE3C Assay for Matrix Metallopeptidase 9 (MMP9) Biomarker Activity (AID 2284283); settings: primary human bronchial epithelial cells
Outline: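 ELISA read-out of MMP-9 after 24 h compound exposure of human lung bronchial epithelial primary cells (BE3C). Fit in gain direction vs DMSO negative control; total protein by SRB in parallel cultures flagged overt cytotoxicity.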

Measured: AC50

FC(F)(F)C(F)(C(F)(F)F)C(F)(F)C(F)(F)CC1CO1 (stereo unspecified)
inactive: all assays above

CCCCOCCOP(=O)(OCCOCCCC)OCCOCCCC
inactive: [2] | [4] | [5] | [6]

CCCCC(CC)COC(=O)c1c(Br)c(Br)c(Br)c(Br)c1C(=O)OCC(CC)CCCC (stereo unspecified)
inactive: [2] | [4] | [5] | [6]

CC(O)C(F)(F)C(F)(F)F (stereo unspecified)
inactive: all assays above

OCC(F)(F)OC(F)(F)C(F)(F)OC(F)(F)CO
inactive: all assays above

NC(=O)C(F)(F)C(F)(F)F
inactive: all assays above

O=C(O)C(F)(F)OC(F)(F)C(F)(F)OC(F)(F)F
active: [14] 22 µM
inactive: [1] | [2] | [3] | [4] | [5] | [6] | [7] | [8] | [9] | [10] | [11] | [12] | [13] | [14] | [15] | [16] | [17] | [18] | [19] | [20]

COC(=O)C(F)(F)C(F)(F)OC(F)(C(F)(F)F)C(F)(F)OC(F)=C(F)F (stereo unspecified)
active: [14] 1.61 µM and 1.92 µM | [16] 3.93 µM and 4.84 µM
inactive: all other assays above

O=S1(=O)OCC2C(CO1)C1(Cl)C(Cl)=C(Cl)C2(Cl)C1(Cl)Cl (stereo unspecified)
inactive: [2] | [4] | [5] | [6]

CCOP(=S)(OCC)SCn1nnc2ccccc2c1=O
inactive: [2] | [4] | [5] | [6]

ClC(Cl)=C(c1ccc(Cl)cc1)c1ccccc1Cl
active: [2] 9.47 µM | [4] 6.71 µM | [5] 9.59 µM | [6] 5.76 µM

COP(=O)(O)OC
inactive: [2] | [4] | [5] | [6]

OCC(F)(F)OC(F)(F)C(F)(F)OC(F)(F)C(F)(F)OC(F)(F)CO
inactive: [1] | [2] | [3] | [4] | [5] | [6] | [7] | [8] | [10] | [11] | [12] | [13] | [14] | [15] | [16] | [17] | [18] | [19] | [20]
active: [9] 30 µM and 24 µM | [16] 30 µM

O=c1ssc(Cl)c1Cl
active: [2] 9.67 µM | [4] 5.58 µM | [5] 20 µM | [6] 7.43 µM

O=P(OCC(Br)CBr)(OCC(Br)CBr)OCC(Br)CBr (stereo unspecified)
active: [5] 25.9 µM
inactive: [2] | [4] | [6]

N#Cc1cc([N+](=O)[O-])ccc1N
inactive: [2] | [4] | [5] | [6]

CC(C)(C)c1ccccc1OP(=O)(Oc1ccccc1)Oc1ccccc1
active: [4] 20 µM | [5] 5.26 µM | [6] 26.8 µM
inactive: [2]

CCCCC(CC)COP(=O)(Oc1ccccc1)Oc1ccccc1 (stereo unspecified)
active: [2] 5.87 µM | [4] 8.43 µM | [5] 5.32 µM | [6] 6.48 µM
